Sm TGR block = S. mansoni TGR enzyme inhibition. Q962Y6. purified TGR, DTNB reduction, TNB absorbance 405 nm. Potency, µM (titrated, usually from 114 µM), hits mostly inhibitors. 3% of 360,000 active. AID 485364; active means well fitted inhibition curve with a large enough effect; further: nearly all actives have a fitted effect of over 60% in size
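Kinetic colorimetric format: TGR-catalysed, NADPH-driven DTNB reduction monitored via TNB absorbance. Enzyme dispensed at 20 nM; compound exposure 15 min at room temperature before reaction start.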
SARS PLP yeast = SARS-CoV PLP inhibition in yeast. AID 485353. S. cerevisiae expressing SARS-CoV PLpro, growth rescue. 0.19% of 330,000 active. Potency, µM (doses to about 32.9 µM), usual class: activators; calls by dose curve; further: nearly all actives have a fitted effect of over 55% in size
Numbers stand for hits. In the library only some 3% were active in any assay of this set; here they are far more common.

How did CCCCOc1ccc(-c2nnn(CC(=O)NCc3ccco3)n2)cc1 do in these assays?
Sm TGR block: inactive; SARS PLP yeast: inactive

How did O=C(CCS(=O)(=O)c1ccccc1)N1CCCc2ccccc21 do in these assays?
Sm TGR block: 39.8µM; SARS PLP yeast: inactive

Results for O=C(/C=C/c1ccco1)NCCCN1CCOCC1 ?
Sm TGR block: 11.2µM; SARS PLP yeast: inactive

How did NC(=O)c1sc2nc(-c3ccco3)ccc2c1N do in these assays?
Sm TGR block: inconclusive; SARS PLP yeast: inactive

How did CCOC(=O)C1CCN(S(=O)(=O)c2cc3c4c(c2)CC(=O)N4CCC3)CC1 do in these assays?
Sm TGR block: inactive

What do the screens show for `CCOc1cc(CNC(=O)C2COc3ccccc3C2)cc(OCC)c1OCC` (stereo not drawn)?
Sm TGR block: inactive

How did COC(=O)c1cc(O)cc(OC)c1Oc1cc(C)cc(O)c1C(=O)O do in these assays?
Sm TGR block: 7.1µM; SARS PLP yeast: inactive

Results for Cc1ccc(-c2nn(CC(=O)NC3CCCCC3)c3c2cnc2ccc(F)cc23)cc1C ?
Sm TGR block: inactive

Results for O=C(N/N=C/C=C/c1ccccc1)c1ccccn1 ?
Sm TGR block: inactive; SARS PLP yeast: inactive

What do the screens show for `Nc1cc2nc3ccccc3oc-2cc1=O`?
Sm TGR block: 16µM; SARS PLP yeast: inactive

Results for COc1ccc(-n2ncc3c(NCc4ccco4)ncnc32)cc1 ?
Sm TGR block: 50µM; SARS PLP yeast: inactive

What do the screens show for `O=c1/c(=C/c2ccco2)sc2n1CN(c1cccc(Br)c1)CN=2`?
Sm TGR block: 25µM; SARS PLP yeast: inactive

Results for CSc1ncc(/C=C2/C(=O)NC(=O)N(c3ccc(C)cc3)C2=O)cn1 ?
Sm TGR block: 2.51µM; SARS PLP yeast: inactive

How did O=C(Cn1nnc(-c2ccccc2F)n1)NCc1ccco1 do in these assays?
Sm TGR block: 45µM; SARS PLP yeast: inactive

Results for O=C(NCc1ccccc1)[C@@H]1C[C@H]1[C@@H](NP(=O)(c1ccccc1)c1ccccc1)c1ccccc1 ?
Sm TGR block: inactive; SARS PLP yeast: inactive

What do the screens show for `COc1cc(NC(=O)c2nn(-c3ccc(F)cc3)c(=O)n(C)c2=O)cc(OC)c1OC`?
Sm TGR block: inactive

How did COc1ccccc1C(OC(=O)c1cccs1)C(=O)NCc1ccco1 (stereo not drawn) do in these assays?
Sm TGR block: 13µM; SARS PLP yeast: inactive

Results for COc1ccc(OC)c(CCNC(=O)c2c(C)nn(-c3ccc(F)cc3)c2-n2cccc2)c1 ?
Sm TGR block: inactive

Results for COCc1cc(=O)[nH]c(SCCS(=O)(=O)c2ccc(Cl)cc2Cl)n1 ?
Sm TGR block: 0.316µM; SARS PLP yeast: inactive

What do the screens show for `CC(=O)NCCC(Cc1ccccc1)c1ccco1` (stereo not drawn)?
Sm TGR block: inconclusive; SARS PLP yeast: inactive

Results for O=C(OCC#CCNc1nnc(-c2cccc3ccccc23)o1)c1cccs1 ?
Sm TGR block: 18µM; SARS PLP yeast: inactive

How did CCc1ccc(NS(=O)(=O)c2ccc(C(=O)N(C)C)s2)cc1 do in these assays?
Sm TGR block: inactive

Results for COc1ccc(OC)c(NC(=O)COCc2cc(-c3ccc(F)cc3)on2)c1 ?
Sm TGR block: inactive

How did O=S(=O)(c1ccccc1)N1CCN(C2CCN(Cc3ccccc3)CC2)CC1 do in these assays?
Sm TGR block: inactive; SARS PLP yeast: inactive

What do the screens show for `CCn1c(C)cc(/C=C2/NC(=O)N(CC(=O)Nc3cccc(C)c3)C2=O)c1C`?
Sm TGR block: inactive; SARS PLP yeast: inactive

Results for Cc1cccc(Cc2c(C)nc3nc(SCC(=O)NCc4ccc(F)cc4)nn3c2C)c1 ?
Sm TGR block: inactive

How did C[C@]12c3[nH]c4cc(-c5ccco5)ccc4c3CCN1C(=O)[C@@H](CC(=O)NCCCn1ccnc1)C[C@@H]2C(=O)N1CCCCC1 do in these assays?
SARS PLP yeast: inactive

Results for C#CCNC(=O)C1=C[C@H](c2ccc(Br)cc2)C[C@H](OCc2ccc(CO)cc2)O1 ?
Sm TGR block: inconclusive; SARS PLP yeast: inactive

Results for COCCCNC(=O)CCC(=O)Nc1ccc2nc(N3CCOCC3)cc(C)c2c1 ?
Sm TGR block: inactive; SARS PLP yeast: inactive

Results for COc1ccc(NC(=O)CSc2nc(-c3ccc(OC)cc3)cc(=O)[nH]2)cc1 ?
Sm TGR block: inactive

Results for Cc1ccc(C)c(OCCn2cc(C(=O)c3ccco3)c3ccccc32)c1 ?
Sm TGR block: inactive

How did Cc1ccc(CNC(=O)CCCn2c(=O)c3ccccc3n(Cc3ccccc3C)c2=O)cc1 do in these assays?
Sm TGR block: inactive
